Whole data set: some 33,000 sequences, median “E-score (-0.5 to 0.5)” near -0.054, cut for the highest 2% near 0.35. This is one part of a sample in which the highest values are shown more often than they occur.
target: T1, Stb5 (UniProt P38699); assay: PBM E-score (8-mer binding enrichment) (E-score (-0.5 to 0.5)); higher = stronger / more preferred TF binding; details: protein concentration: 200 nM; construct: GST-full length
T1 sequence: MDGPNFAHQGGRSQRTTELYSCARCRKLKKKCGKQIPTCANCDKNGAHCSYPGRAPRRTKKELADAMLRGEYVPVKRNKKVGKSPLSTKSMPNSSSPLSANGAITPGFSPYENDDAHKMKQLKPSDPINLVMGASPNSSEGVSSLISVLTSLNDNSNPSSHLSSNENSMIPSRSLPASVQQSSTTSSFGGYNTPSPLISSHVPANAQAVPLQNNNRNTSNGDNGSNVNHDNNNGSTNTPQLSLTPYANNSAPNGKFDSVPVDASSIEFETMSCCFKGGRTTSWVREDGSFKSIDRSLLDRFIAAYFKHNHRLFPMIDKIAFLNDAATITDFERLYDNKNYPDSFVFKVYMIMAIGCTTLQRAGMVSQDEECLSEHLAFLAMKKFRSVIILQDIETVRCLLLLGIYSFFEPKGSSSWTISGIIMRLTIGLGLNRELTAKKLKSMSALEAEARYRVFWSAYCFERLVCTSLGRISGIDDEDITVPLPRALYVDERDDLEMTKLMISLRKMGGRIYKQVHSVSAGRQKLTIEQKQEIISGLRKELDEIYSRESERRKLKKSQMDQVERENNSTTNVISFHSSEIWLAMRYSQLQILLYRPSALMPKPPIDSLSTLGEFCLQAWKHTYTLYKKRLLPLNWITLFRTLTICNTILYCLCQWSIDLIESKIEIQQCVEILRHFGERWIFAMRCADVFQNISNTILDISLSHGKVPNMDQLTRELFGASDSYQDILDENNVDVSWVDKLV
Method in brief: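 Universal all-10-mer Agilent arrays, double-stranded by primer extension on fresh or once-stripped slides, were probed with about 100-200 nM GST-tagged yeast transcription factors made by PURExpress. Fluorescent anti-GST detected bound protein, and masliner normalised the scans. E-scores from the Universal PBM Analysis Suite were given to each ungapped eight-base word pooled with its reverse complement.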

Sequence	PBM E-score
ATAAATCA	-0.129
CTGTTCGC	-0.0755
GAGAGTGA	-0.349
ATGCCCGC	0.366
GAACTCAC	-0.221
ATGATGCA	-0.187
AAGAGTGA	-0.258
TAAGCCCA	0.0396
AGGCGTTG	-0.11
ACCCCGCC	0.463
AATTCCTA	-0.258
GCAATGCA	-0.0992
ACCGCCAG	0.368
AGGTGTTA	0.381
AAGTCTGC	-0.211
AATCATTG	-0.314
CAGCAGGG	-0.0502
AATGCCGT	0.425
ATAGCCGG	0.373
GCCGATAA	0.313
AGTGCCAC	-0.251
ACCGTCGA	0.286

Sequence	PBM E-score
ATAGCGCG	0.0127
AACCCCGT	0.448
AAGTCCGA	0.459
GAAGCCAC	0.0166
ACGGATAA	0.215
GACAGTTA	-0.0979
AAGGTCCA	-0.171
GCGGTGCC	0.387
CCCGCCGC	0.347
ATAATCCC	0.389
AAATACCG	0.432
CGGACCAC	0.134
CGAGTTTA	0.179
CAAACACA	-0.126
ACTTTGGG	-0.0994
CTTGGGAC	-0.0832
CCCCGCCG	0.381
AGTCGGGC	0.312
AGCTAAAT	0.088
AGGTTCTA	0.0114
ACCGCCTA	0.206
GCCCCCAC	0.0261

Sequence	PBM E-score
ACCTTTGC	-0.0619
AATCTGCA	-0.273
AAAAAGCT	-0.205
ACCCCGGT	0.356
TCCGTGAA	0.171
AGAGTCCT	-0.216
TAGAACAA	-0.15
CCTGTGAC	-0.0962
CTGAATCA	-0.177
CGCAGTTC	0.00085
CGCCGCCG	0.369
GATCTAAC	-0.143
GCGCGAAA	0.0664
ATACCTAG	-0.233
AGTGCCAG	-0.0267
AATCCCCT	-0.165
ATAAATCG	0.0618
TCCCCCGA	0.263
ACGGGAAT	0.371
AGCGGAAC	0.295
CCCGCTAA	0.261
AAACCGAG	-0.0377

Sequence	PBM E-score
ACGTTGTA	-0.0486
CCCCCAGG	-0.281
AAAAGCAT	-0.0942
AACACCAG	0.011
CTTTTATC	0.161
CACACCGA	0.344
AAGGCCGC	0.441
CACACATC	-0.15
AGACCGCT	0.345
ACCGGTGC	0.377
AATCTTGG	-0.0505
AAACCGAT	0.121
ATAACTCC	0.429
CAGGTTAA	-0.0457
CCAATTTA	0.119
ACCAGCCC	0.211
AGAAACCA	-0.212
AGCACCCG	0.153
AGATAGAC	-0.0476
CGGCCTCA	0.363
CTACCGAA	0.0544

Source: the supplement of paper PMC3334620
